Bioassay records (PubChem)
Tau fluor counter: counter-screen for tau fibril formation inhibitors. tau K18 P301L Alexa594 fluorescence, heparin fibrillization. Potency, µM (doses to about 57.7 µM), inactives show at the highest dose activity change, negative = decrease. hit rate 0.93% among 280,000; active = well fitted curve in the direction sought with a large enough effect; inconclusive = small, poorly fitted or top-dose-only effect, or another doubt; inactive = no such curve, though single readings can be large; an effect the other way counts as inactive or inconclusive; also: nearly all actives have a fitted effect of over 55% in size
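Human K18 P301L tau (15 uM unlabeled plus 0.24 uM Alexa 594-labeled, final) in 100 mM sodium acetate pH 7 was mixed with compound and 20 uM heparin and incubated 6 hr at 37 C.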
Tau FP inhib: blocks human tau fibril formation measured by polarization; P10636; K18 P301L tau heparin fibrillization, Alexa594 FP, 6 h; Potency, µM (series often up to 57.7 µM), without a hit: at the top dose activity, negative = inhibition, usual class: inhibitors; hit rate 0.39% among 280,000; active = well fitted curve in the direction sought with a large enough effect; inconclusive = small, poorly fitted or top-dose-only effect, or another doubt; inactive = no such curve, though single readings can be large; an effect the other way counts as inactive or inconclusive; also: nearly all actives have a fitted effect of over 55% in size
Target sequence (P10636 561-689 P618L limits assumed): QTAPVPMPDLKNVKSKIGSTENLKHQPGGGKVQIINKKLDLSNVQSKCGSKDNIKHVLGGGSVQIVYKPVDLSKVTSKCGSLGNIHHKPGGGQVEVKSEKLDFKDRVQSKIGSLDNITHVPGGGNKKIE
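FP of Alexa 594-tau after heparin (20 uM) induction. Substrate: human K18 P301L, 15 uM unlabeled, 0.24 uM labeled. Buffer 100 mM sodium acetate pH 7. 6 hr, 37 C.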
ALDH1A1 inh: blocks purified human ALDH1A1 activity. P00352. Purified ALDH1A1, NADH fluorescence, propionaldehyde substrate. Potency, µM (series often up to 75.3 µM), inactives show at the top dose activity, negative = inhibition, hits mostly inhibitors. hit rate 7.3% among 220,000. AID 1030;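 also: plate controls were no enzyme wells and a reference inhibitor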
Tau ThT inhib: tau fibrillization inhibition (ThT binding). recombinant tau K18 P301L (four-repeat tau fragment), heparin-induced fibrillization, ThT fluorescence. Potency, µM (highest dose often 57.4 µM), for inactives: at the top dose activity, negative = inhibition, usual class: inhibitors. hit rate 2.1% among 270,000; active = well fitted curve in the direction sought with a large enough effect; inconclusive = small, poorly fitted or top-dose-only effect, or another doubt; inactive = no such curve, though single readings can be large; an effect the other way counts as inactive or inconclusive; also: nearly all actives have a fitted effect of over 55% in size
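Aggregation was driven by heparin (20 uM final) acting on recombinant tau […] bearing P301L in 100 mM sodium acetate pH 7; fibrils were detected with Thioflavin T.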
HPGD inh: HPGD (human) dehydrogenase inhibition. P15428. purified HPGD, NADH fluorescence kinetic, PGE2 substrate. Potency, µM, inactives show at the highest dose activity change, negative = inhibition, actives largely listed as inhibitors. hit rate 4.3% among 150,000
Target sequence (P15428 whole entry, looked up): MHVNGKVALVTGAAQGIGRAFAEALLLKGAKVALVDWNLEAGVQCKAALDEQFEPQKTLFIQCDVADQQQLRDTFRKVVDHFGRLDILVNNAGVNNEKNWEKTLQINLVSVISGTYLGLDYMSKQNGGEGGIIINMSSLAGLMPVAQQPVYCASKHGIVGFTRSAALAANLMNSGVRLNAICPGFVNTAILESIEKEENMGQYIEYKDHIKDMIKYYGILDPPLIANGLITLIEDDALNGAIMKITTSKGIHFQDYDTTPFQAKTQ
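NADH formation kinetics: reaction with 30 uM PGE2 and 1 mM NAD+ (final), 20 nM enzyme, Tris-HCl pH 8 with Tween 20, after 15 min compound preincubation at room temperature. Fluorescence change, last versus first of five reads.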
JMJD2E inh: JMJD2E (human) inhibition. B2RXH2. JMJD2E catalytic domain, FDH-coupled NADH fluorescence (FDH is formaldehyde dehydrogenase). Potency, µM (highest dose often 57.1 µM), without a hit: at the top dose activity change, negative = inhibition, actives largely listed as inhibitors. hit rate 1.6% among 230,000;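 also: 0% = wells with enzyme and -100% = buffer wells without enzyme; nearly all actives have a fitted effect of over 50% in size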
Target sequence (B2RXH2 1-337 limits assumed): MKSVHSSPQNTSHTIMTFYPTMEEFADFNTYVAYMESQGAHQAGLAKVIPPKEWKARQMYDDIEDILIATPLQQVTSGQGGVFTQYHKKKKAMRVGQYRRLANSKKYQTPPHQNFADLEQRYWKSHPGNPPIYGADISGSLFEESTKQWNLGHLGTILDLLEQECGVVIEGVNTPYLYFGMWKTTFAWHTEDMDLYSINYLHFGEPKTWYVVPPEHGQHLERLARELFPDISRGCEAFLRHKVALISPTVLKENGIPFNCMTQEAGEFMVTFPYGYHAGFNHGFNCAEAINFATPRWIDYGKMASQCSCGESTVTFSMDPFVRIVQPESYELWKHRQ
The depositor's hits bear a star; ? = inconclusive; . = not tested or not shown; ! = a repeat was not active; [ ] = remark or other dose. Shown are actives, neighbours in structure and some others; about 9.9% of the full set was active somewhere. Unless noted, calls follow the shape of the dose curve; as a rule, active = well fitted inhibition curve with a large enough effect (not every such curve was filed as active); inconclusive = small, poorly fitted or top-dose-only effect, or another doubt; inactive = no such curve, though single readings can be large or run the other way. Unless noted, % is scaled to controls: 0 for no effect and ±100 for the full control effect; potency is read from the fitted curve at half-maximal effect.

SMILES	Tau fluor counter	Tau FP inhib	ALDH1A1 inh	Tau ThT inhib	HPGD inh	JMJD2E inh
COc1ccc(C(=O)Oc2cccnc2)cc1OC	-2.3%	2.9%	10µM*	-12.7%	-9.6%	?
COc1ccc(NC(=O)c2c(NCc3ccc(OC)c(OC)c3OC)sc3c2CCC3)c(OC)c1	?	-2.8%	.	14.1µM*	.	.
Nc1c(C(=O)c2ccccc2)sc2nsc(SCCN3CCCC3)c12	?	-14.3%	.	15.8µM*	.	5.9%
O=C(Nc1sc2c(c1C(=O)O)CCC2)c1ccco1	-13.9%	-4.5%	-5.1%	?	22.4µM*	-0.1%
O=C1CC(=O)Nc2cc(S(=O)(=O)N3CCOc4ccc(Cl)cc43)ccc2N1	-8.9%	-2.0%	.	5.4%	.	.
O=C(CN1CCC(NC(=O)c2ccco2)CC1)Nc1ccccc1[N+](=O)[O-]	6.2%	4.7%	22.4µM*	-4.1%	.	1.6%
CCOC(=O)c1ccc(Nc2cc(C)nc3ncnn23)cc1	4.1%	-5.5%	10µM*	-0.2%	-24.3%	-22.6%
CCCC1=C(C(=O)OCC)C(c2cccs2)C(C#N)=C(N)O1 (centres undefined)	-22.6%	-8.9%	?	-11.6%	-19.0%	?
Cc1scc(C(=O)NCc2ccco2)c1-c1ccccc1	-11.2%	-11.4%	?	-16.7%	31.6µM*	-1.8%
CCS(=O)(=O)Nc1cccc(C2=NN(S(=O)(=O)c3ccc(C)cc3)C(c3cccs3)C2)c1 (centres undefined)	?	?	5.01µM*	-2.1%	-21.3%	-1.8%
COc1ccc(C2Nc3ccccc3C(=O)N2c2ccc(C)cc2)cc1Cn1cc([N+](=O)[O-])cn1 (centres undefined)	-17.9%	9.3%	28.2µM*	-1.0%	-18.9%	1.7%
CCc1ccc(C(=O)c2cnc3ccc(F)cc3c2S(=O)(=O)c2ccccc2)cc1	-22.0%	-13.7%	.	-14.7%	.	.
Cc1ccc(N=C2NC(=O)S/C2=C\c2ccco2)cc1	0.9%	-1.9%	0.0%	0.4%	22.4µM*	-3.1%
C=CCS(=O)(=O)c1nc2ccccc2s1	-3.0%	-13.9%	0.794µM*	?	-11.8%	-3.9%
Cc1ccc(NC(=O)Cn2cnc3c(nnn3Cc3ccc(F)cc3)c2=O)cc1	8.4%	-3.4%	14.4%	6.0%	.	3.0%
COc1ccc(CNc2ccc(C)c(C)c2)cc1	-23.8%	6.2%	-6.1%	?	.	-8.7%
O=C(CN1CCC(n2nnc3cc(F)ccc32)CC1)NCc1ccco1	-15.7%	-7.6%	14.1µM*	-11.7%	-20.5%	?
COc1nc(C)ccc1-c1noc(-c2ccccn2)n1	-5.7%	-3.1%	-6.5%	-9.7%	22.4µM*	3.5%
Cc1cc(C(=O)Nc2cccc(C(=O)O)c2)c(C)o1	-2.6%	1.6%	-4.1%	-9.2%	-2.9%	2.8%
Clc1ccccc1-c1ccc(/C=N/Nc2nncc(-c3ccccc3)n2)o1	-27.4%	16.4%	4.8%	2µM*	.	-0.6%
CCOc1cc(CNc2ccc3c(c2)CCC3)ccc1O	-8.6%	11.5%	?	-22.1%	-7.4%	-5.6%
O=C(Nc1cccc(C(F)(F)F)c1)c1cccc(C(=O)Nc2cccc(C(F)(F)F)c2)c1	-13.2%	?	.	12.0%	.	.
Cc1ccc(Cn2c(SCc3ccc(C(=O)NCCc4ccccc4)cc3)nc3ccncc32)cc1	-24.6%	-6.0%	.	-0.5%	.	.
COCCCNC(=O)C1CCN(c2ncnc3c2nc2n3CCCCC2)CC1	3.9%	-2.0%	.	0.4%	.	.
COc1ccc(C(C)C)cc1S(=O)(=O)N1CCN(C)CC1	-7.0%	5.0%	?	-5.9%	-2.8%	3.6%
SMILES	Tau fluor counter	Tau FP inhib	ALDH1A1 inh	Tau ThT inhib	HPGD inh	JMJD2E inh
CCCCCNC(=O)c1ccc2c(c1)ncn2-c1cccc(C)c1	-15.7%	4.0%	.	-17.2%	.	.
CCOC(=O)c1ccc(N=CC2=C(O)CC(C)(C)CC2=O)cc1	-11.6%	-4.5%	?	-14.2%	?	?
Cc1cc(C(=O)NCCC2=CCCCC2)c(C)o1	-10.6%	?	11.2µM*	?	?	-1.8%
Cn1c(=O)n2n(c1=O)[C@H]1[C@H](O)[C@H]3O[C@@H]3/C(=N/OC[C@@H](O)COCc3ccco3)[C@@H]1CC2	-11.4%[11.6 µM]	0.5%[11.6 µM]	2.7%[13.5 µM]	-12.2%[11.5 µM]	.	.
C=CCn1c(C)cc(-c2csc(N)n2)c1C	?	?	-2.8%	15.8µM*	-5.5%	-3.9%
Cc1nc(-c2cccc(S(=O)(=O)N3CCOCC3)c2)cs1	-18.1%	-19.8%	4.47µM*	?	25.1µM*	-6.8%
CCc1cccc(NC(=O)CSc2ncc3c(n2)-c2cc(Cl)ccc2N(C)S3(=O)=O)c1	-23.1%	?	.	10.7%	.	.
Cc1ccccc1CNC(=O)CN1C(=O)CCCc2ccccc21	-0.2%	7.7%	.	0.1%	.	.
O=C(CSc1nc2ccccc2s1)NNC(=O)Nc1ccc(Cl)c(Cl)c1	?	20µM*	1.8%	-16.5%	-5.6%	4.4%
COc1ccc(-c2nc(/C=C3\C(C)=Nc4ccccc43)c(O)o2)cc1	8.91µM*[quencher]	?	?	3.98µM*	.	?
O=C(O)[C@@H]1Cc2c([nH]c3ccccc23)[C@@H](CCCCO)N1	.	.	1.1%[13.5 µM]	.	-11.1%	.
CCOc1ccc(Nc2oc(/C=C/c3cccc(OC)c3)nc2C#N)cc1	-13.0%	3.7%	.	-6.5%	.	.
O=C(C[n+]1cccc(NC(=O)c2ccccc2)c1)c1cccc([N+](=O)[O-])c1	-26.7%	6.1%	9.46µM*	?	.	5.0%
CCOC(=O)C1=C(C)N=C2SCCC(=O)N2C1c1ccc(OCc2ccccc2)cc1 (centres undefined)	-15.5%	-2.6%	.	-7.3%	.	.
COc1ccc(Cl)cc1-n1c(N)c(C(N)=O)sc1=S	-5.8%	-11.6%	?	-3.3%	28.2µM*	-6.0%
COc1cccc(-c2cc(C(=O)N3CC4(C)CC3CC(C)(C)C4)no2)c1 (centres undefined)	-23.7%	6.6%	12.6µM*	-23.0%	-17.2%	-9.4%
O=C(NC1CCCCC1)N(Cc1ccccc1)Cc1ccco1	-0.3%	8.5%	?	1.0%	-8.1%	-3.2%
O=C1c2c(O)ccc(O)c2C(=O)c2c(NCCNCCO)ccc(NCCNCCO)c21	3.16µM*[quencher]	?	?	8.91µM*	-5.8%	22.4µM*!
CC(C)Oc1cccc(C(=O)NC(=S)Nc2cccc(NC(=O)c3ccccc3Cl)c2)c1	-26.1%	?	11.2µM*	1.9%	-10.1%	-3.2%
CN(C(=O)CSc1nc2cc(C(=O)O)ccc2c(=O)n1Cc1ccccc1)C1CCS(=O)(=O)C1 (centres undefined)	2.0%	-6.4%	-1.6%	4.0%	.	?
CCOC(=O)c1ccc(NC(=O)Cc2ccc(-n3c(CC)nc4cccnc43)cc2)cc1	-25.4%	-1.3%	.	1.1%	.	.
CN(c1cccc(Cl)c1)S(=O)(=O)c1cccc(C(=O)NC2=NCCS2)c1	?	-8.1%	-9.5%	2.5%	-11.1%	1.2%
CC1C/C(=C/c2ccncc2)C(=O)/C(=C/c2ccncc2)C1 (centres undefined)	-21.9%	?	-1.7%	8.91µM*	.	-12.6%
